Reference: paper PMC7862700, “An all-to-all approach to the identification of sequence-specific readers for epigenetic DNA modifications on cytosine”

How the values were obtained:
Assay in all cases: DAPPL (digital affinity profiling via proximity ligation, sequencing); 10 mM Tris-HCl pH 7.5, 50 mM NaCl, 1 mM DTT, 4% glycerol, room temperature, 30 min; GST-TFs on glutathione beads, 16-mer random dsDNA library, 0.1% formaldehyde crosslink after washing; high values mean tight binding
Settings in all cases: protein: recombinant; tags: N-terminal GST; dsDNA, one strand shown
FLI1 = biological target: T1, FLI1 (Homo sapiens, UniProt Q01543 1-452)
T1 sequence: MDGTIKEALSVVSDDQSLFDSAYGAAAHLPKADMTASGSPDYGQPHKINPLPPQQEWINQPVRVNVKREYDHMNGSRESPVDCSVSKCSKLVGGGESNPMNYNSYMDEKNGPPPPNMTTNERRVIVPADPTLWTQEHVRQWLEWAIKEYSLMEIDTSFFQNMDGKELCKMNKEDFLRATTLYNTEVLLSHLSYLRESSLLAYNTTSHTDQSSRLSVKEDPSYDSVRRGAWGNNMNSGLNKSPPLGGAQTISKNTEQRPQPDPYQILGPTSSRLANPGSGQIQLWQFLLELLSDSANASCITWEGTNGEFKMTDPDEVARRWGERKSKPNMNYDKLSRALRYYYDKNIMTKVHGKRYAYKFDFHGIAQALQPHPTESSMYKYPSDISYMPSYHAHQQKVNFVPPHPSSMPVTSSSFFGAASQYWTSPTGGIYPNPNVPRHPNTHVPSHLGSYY
Method in brief: (§1)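 Each value of binding signal is a hexamer's read frequency for a factor divided by the same hexamer's frequency in the tag-only sample. Barcoded, bead-captured GST fusions of human transcription factors made in yeast were pooled with that sample and incubated with 200 nmole of a random double-stranded 16-mer DNA library in Tris/NaCl/DTT/glycerol buffer at room temperature for 30 min. Washing, 0.1% formaldehyde crosslinking, proximity ligation, PCR and Illumina NextSeq500 sequencing followed.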

ELK1 = biological target: T2, ELK1 (Homo sapiens, UniProt P19419 1-428)
T2 sequence: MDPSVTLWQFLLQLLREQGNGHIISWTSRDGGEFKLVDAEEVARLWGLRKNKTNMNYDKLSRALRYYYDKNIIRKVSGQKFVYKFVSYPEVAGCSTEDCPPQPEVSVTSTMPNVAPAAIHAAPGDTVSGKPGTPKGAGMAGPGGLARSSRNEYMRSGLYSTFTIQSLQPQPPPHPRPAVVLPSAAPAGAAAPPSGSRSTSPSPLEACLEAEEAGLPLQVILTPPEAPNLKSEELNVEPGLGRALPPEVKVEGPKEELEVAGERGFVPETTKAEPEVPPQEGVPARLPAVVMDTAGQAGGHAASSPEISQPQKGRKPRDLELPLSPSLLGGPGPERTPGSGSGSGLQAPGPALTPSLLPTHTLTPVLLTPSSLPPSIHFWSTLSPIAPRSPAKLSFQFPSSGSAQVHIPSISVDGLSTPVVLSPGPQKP
Method in brief: as §1

GABPA = biological target: T3, GABPA (Homo sapiens, UniProt Q06546 1-454)
T3 sequence: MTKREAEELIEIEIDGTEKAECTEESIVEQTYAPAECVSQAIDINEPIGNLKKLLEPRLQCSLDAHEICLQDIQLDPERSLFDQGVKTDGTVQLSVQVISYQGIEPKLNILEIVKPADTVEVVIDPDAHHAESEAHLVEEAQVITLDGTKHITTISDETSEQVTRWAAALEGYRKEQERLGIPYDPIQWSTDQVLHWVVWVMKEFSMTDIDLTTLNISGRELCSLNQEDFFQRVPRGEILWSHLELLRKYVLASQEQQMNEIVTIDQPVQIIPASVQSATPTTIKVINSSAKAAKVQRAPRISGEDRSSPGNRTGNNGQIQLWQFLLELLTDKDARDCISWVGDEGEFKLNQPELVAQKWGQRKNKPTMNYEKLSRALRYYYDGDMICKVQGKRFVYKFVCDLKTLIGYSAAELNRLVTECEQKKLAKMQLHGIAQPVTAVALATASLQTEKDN
Method in brief: as §1

ERG = biological target: T4, ERG (Homo sapiens, UniProt P11308 1-479)
T4 sequence: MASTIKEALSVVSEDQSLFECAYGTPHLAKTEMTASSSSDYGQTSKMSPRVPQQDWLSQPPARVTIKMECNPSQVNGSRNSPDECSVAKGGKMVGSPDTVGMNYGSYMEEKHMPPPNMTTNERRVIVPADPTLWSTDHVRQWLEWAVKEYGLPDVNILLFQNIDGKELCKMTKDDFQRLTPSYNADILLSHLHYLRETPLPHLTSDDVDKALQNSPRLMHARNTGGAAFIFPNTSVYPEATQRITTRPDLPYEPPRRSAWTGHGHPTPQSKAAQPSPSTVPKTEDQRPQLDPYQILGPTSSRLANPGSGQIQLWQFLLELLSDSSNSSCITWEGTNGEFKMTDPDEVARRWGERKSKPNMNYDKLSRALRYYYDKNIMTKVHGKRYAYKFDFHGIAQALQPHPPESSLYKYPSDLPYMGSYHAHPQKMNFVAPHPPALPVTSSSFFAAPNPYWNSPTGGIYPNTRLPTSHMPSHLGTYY
Method in brief: as §1

ELF1 = ELF1 (Homo sapiens, UniProt P32519 1-619)
Method in brief: as §1

EHF = biological target: T5, EHF (Homo sapiens, UniProt Q9NZC4 1-300)
T5 sequence: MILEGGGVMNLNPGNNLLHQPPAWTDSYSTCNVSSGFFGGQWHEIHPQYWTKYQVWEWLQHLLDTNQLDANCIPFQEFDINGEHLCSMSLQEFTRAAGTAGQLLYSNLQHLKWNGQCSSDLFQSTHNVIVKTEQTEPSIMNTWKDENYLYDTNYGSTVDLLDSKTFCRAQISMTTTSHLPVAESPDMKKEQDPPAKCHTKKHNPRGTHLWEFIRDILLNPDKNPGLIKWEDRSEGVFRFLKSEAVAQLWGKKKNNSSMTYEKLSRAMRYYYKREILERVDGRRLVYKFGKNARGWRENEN
Method in brief: as §1

SPI1 = SPI1 (Homo sapiens, UniProt P17947 1-270)
Method in brief: as §1

SPIB = SPIB (Homo sapiens, UniProt Q01892 1-262)
Method in brief: as §1

ELK3 = biological target: T6, ELK3 (Homo sapiens, UniProt P41970 1-407)
T6 sequence: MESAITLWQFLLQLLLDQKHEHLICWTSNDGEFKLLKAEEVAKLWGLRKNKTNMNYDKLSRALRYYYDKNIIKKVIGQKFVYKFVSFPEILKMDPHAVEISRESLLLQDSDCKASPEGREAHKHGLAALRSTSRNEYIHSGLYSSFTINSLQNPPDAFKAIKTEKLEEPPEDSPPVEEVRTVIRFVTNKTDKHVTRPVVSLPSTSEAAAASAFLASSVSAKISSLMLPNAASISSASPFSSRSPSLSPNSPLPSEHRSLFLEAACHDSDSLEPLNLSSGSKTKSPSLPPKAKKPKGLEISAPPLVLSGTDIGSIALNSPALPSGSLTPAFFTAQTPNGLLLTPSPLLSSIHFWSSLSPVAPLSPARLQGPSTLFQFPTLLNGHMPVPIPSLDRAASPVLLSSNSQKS
Method in brief: as §1

ELF1, sequence (P32519 whole entry): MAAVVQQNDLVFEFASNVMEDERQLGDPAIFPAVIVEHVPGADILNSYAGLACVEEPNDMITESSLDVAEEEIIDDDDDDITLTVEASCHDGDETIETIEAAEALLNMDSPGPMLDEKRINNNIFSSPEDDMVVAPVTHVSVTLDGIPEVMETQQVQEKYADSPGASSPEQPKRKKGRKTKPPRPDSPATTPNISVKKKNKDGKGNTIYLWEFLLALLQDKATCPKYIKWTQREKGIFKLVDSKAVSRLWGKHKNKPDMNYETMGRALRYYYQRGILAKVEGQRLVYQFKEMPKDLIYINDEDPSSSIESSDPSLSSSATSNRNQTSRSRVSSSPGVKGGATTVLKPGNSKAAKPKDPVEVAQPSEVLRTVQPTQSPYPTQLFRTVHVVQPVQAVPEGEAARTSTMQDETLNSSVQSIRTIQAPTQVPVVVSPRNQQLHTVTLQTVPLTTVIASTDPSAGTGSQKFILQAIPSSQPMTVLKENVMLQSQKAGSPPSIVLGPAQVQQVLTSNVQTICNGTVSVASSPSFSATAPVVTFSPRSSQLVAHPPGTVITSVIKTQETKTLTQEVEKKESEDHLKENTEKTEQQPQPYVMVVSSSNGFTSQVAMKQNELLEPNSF
SPIB, sequence (Q01892 whole entry): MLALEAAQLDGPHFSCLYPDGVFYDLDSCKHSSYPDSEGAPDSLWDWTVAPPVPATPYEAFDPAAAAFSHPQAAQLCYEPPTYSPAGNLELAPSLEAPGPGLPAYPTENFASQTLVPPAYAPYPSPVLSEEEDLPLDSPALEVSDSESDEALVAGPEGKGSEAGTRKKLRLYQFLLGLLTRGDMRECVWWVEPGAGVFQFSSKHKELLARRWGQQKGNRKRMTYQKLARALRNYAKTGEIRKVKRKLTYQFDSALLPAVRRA

Sequence | binding signal (FLI1) | binding signal (ELK1) | binding signal (GABPA) | binding signal (ERG) | binding signal (ELF1) | binding signal (EHF) | binding signal (SPI1) | binding signal (SPIB) | binding signal (ELK3)
ACCTTG | 1.27 fold enrichment (6-mer frequency, TF over GST control) | 1.37 fold enrichment (6-mer frequency, TF over GST control) | 1.24 fold enrichment (6-mer frequency, TF over GST control) | 1.1 fold enrichment (6-mer frequency, TF over GST control) | 1.21 fold enrichment (6-mer frequency, TF over GST control) | 1.3 fold enrichment (6-mer frequency, TF over GST control) | 1.17 fold enrichment (6-mer frequency, TF over GST control) | 1.18 fold enrichment (6-mer frequency, TF over GST control) | 1.38 fold enrichment (6-mer frequency, TF over GST control)
TGGAAA | 1.09 fold enrichment (6-mer frequency, TF over GST control) | 1.12 fold enrichment (6-mer frequency, TF over GST control) | 1.19 fold enrichment (6-mer frequency, TF over GST control) | 1.11 fold enrichment (6-mer frequency, TF over GST control) | 1.04 fold enrichment (6-mer frequency, TF over GST control) | 1.1 fold enrichment (6-mer frequency, TF over GST control) | 1.16 fold enrichment (6-mer frequency, TF over GST control) | 1.17 fold enrichment (6-mer frequency, TF over GST control) | 1.15 fold enrichment (6-mer frequency, TF over GST control)
GACATT | 1.16 fold enrichment (6-mer frequency, TF over GST control) | 1.17 fold enrichment (6-mer frequency, TF over GST control) | 1.12 fold enrichment (6-mer frequency, TF over GST control) | 1.15 fold enrichment (6-mer frequency, TF over GST control) | 1.16 fold enrichment (6-mer frequency, TF over GST control) | 1.11 fold enrichment (6-mer frequency, TF over GST control) | 1.13 fold enrichment (6-mer frequency, TF over GST control) | 1.16 fold enrichment (6-mer frequency, TF over GST control) | 1.02 fold enrichment (6-mer frequency, TF over GST control)
CTTACT | 1.38 fold enrichment (6-mer frequency, TF over GST control) | 1.31 fold enrichment (6-mer frequency, TF over GST control) | 1.3 fold enrichment (6-mer frequency, TF over GST control) | 1.27 fold enrichment (6-mer frequency, TF over GST control) | 1.29 fold enrichment (6-mer frequency, TF over GST control) | 1.34 fold enrichment (6-mer frequency, TF over GST control) | 1.3 fold enrichment (6-mer frequency, TF over GST control) | 1.27 fold enrichment (6-mer frequency, TF over GST control) | 1.34 fold enrichment (6-mer frequency, TF over GST control)
AAGCTC | 1.22 fold enrichment (6-mer frequency, TF over GST control) | 1.22 fold enrichment (6-mer frequency, TF over GST control) | 1.25 fold enrichment (6-mer frequency, TF over GST control) | 1.17 fold enrichment (6-mer frequency, TF over GST control) | 1.2 fold enrichment (6-mer frequency, TF over GST control) | 1.15 fold enrichment (6-mer frequency, TF over GST control) | 1.12 fold enrichment (6-mer frequency, TF over GST control) | 1.11 fold enrichment (6-mer frequency, TF over GST control) | 1.09 fold enrichment (6-mer frequency, TF over GST control)
CTCGTA | 1.31 fold enrichment (6-mer frequency, TF over GST control) | 1.37 fold enrichment (6-mer frequency, TF over GST control) | 1.3 fold enrichment (6-mer frequency, TF over GST control) | 1.22 fold enrichment (6-mer frequency, TF over GST control) | 1.32 fold enrichment (6-mer frequency, TF over GST control) | 1.31 fold enrichment (6-mer frequency, TF over GST control) | 1.39 fold enrichment (6-mer frequency, TF over GST control) | 1.38 fold enrichment (6-mer frequency, TF over GST control) | 1.36 fold enrichment (6-mer frequency, TF over GST control)
TCGCAA | 1.21 fold enrichment (6-mer frequency, TF over GST control) | 1.22 fold enrichment (6-mer frequency, TF over GST control) | 1.19 fold enrichment (6-mer frequency, TF over GST control) | 1.16 fold enrichment (6-mer frequency, TF over GST control) | 1.19 fold enrichment (6-mer frequency, TF over GST control) | 1.18 fold enrichment (6-mer frequency, TF over GST control) | 1.03 fold enrichment (6-mer frequency, TF over GST control) | 1.08 fold enrichment (6-mer frequency, TF over GST control) | 1.06 fold enrichment (6-mer frequency, TF over GST control)
